Source: PubChem BioAssay (National Center for Advancing Translational Sciences (NCATS))
Only some compounds are listed: those with a hit (about 10% of all), similar ones and a draw of the others.
GLS inhibitor: blocks human kidney-isoform glutaminase activity; O94925; GLS enzymatic activity, qHTS titration; Potency, µM (doses to about 45.5 µM), for the others: at the highest dose activity change, negative = inhibition, usual class: inhibitors; 0.21% of 410,000 active; also: % is scaled to controls: 0 for no effect and ±100 for the full control effect
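Human kidney-isoform GLS in 45 mM KH2PO4 pH 8.2, 0.02% Tween-20, with compound, started with 1mM L-Glutamine (added stock). Glutamate oxidase/HRP/Amplex red coupled fluorescence read at start and after 30 min at RT.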
BAZ2B block: inhibitors of human BAZ2B bromodomain; Q9UIF8; AlphaScreen BAZ2B-H3K14Ac peptide displacement; Potency, µM (top dose mostly 114 µM), inactives show at the top dose activity change, negative = inhibition, hits mostly inhibitors; 4.4% of 360,000 active; AID 504333; also: % is scaled to controls: 0 for no effect and ±100 for the full control effect; nearly all actives have a fitted effect of over 60% in size
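AlphaScreen displacement of biotin-H3(5-23)K14Ac peptide (50 nM final) from BAZ2B (50 nM final) in PBS pH 7.4, 0.01% Tween-20; complex preformed 30 min RT, then compounds (top 110 uM) 30 min RT, beads 20 min dark.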
G9a block: blocks human histone lysine methyltransferase G9a; Q96KQ7; G9a H3K9 monomethylation, AlphaScreen, 2 h; Potency, µM (doses to about 102 µM), for inactives: at the top dose activity, negative = inhibition, actives largely listed as inhibitors; 8.8% of 350,000 active; AID 504332; also: % is scaled to controls: 0 for no effect and ±100 for the full control effect; nearly all actives have a fitted effect of over 75% in size
Target sequence (Q96KQ7 913-1193 limits assumed): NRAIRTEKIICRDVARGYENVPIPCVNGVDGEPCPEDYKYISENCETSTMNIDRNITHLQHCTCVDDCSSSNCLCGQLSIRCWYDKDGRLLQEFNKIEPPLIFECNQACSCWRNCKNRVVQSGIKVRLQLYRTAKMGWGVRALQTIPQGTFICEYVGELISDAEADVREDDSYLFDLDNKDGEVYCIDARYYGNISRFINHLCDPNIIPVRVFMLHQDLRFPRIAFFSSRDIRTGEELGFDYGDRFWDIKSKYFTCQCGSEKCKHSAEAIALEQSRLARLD
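Compounds were preincubated with 20 nM G9a for 15 min, after which biotinylated H3K9 peptide (500 nM) and SAM (20 uM) started a 2 h room-temperature reaction. Monomethylated product was quantified by antibody-based AlphaScreen chemiluminescence.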
HP1b chromo inh: HP1-beta chromodomain-methylated histone interaction inhibition; P83916; Potency, µM (series often up to 114 µM), without a hit: at the highest dose activity change, negative = inhibition, actives largely listed as inhibitors; 0.56% of 390,000 active; AlphaScreen HP1-beta / biotin-H3K9me3 peptide binding; AID 540317; also: nearly all actives have a fitted effect of over 70% in size
Target sequence (P83916 whole entry, looked up): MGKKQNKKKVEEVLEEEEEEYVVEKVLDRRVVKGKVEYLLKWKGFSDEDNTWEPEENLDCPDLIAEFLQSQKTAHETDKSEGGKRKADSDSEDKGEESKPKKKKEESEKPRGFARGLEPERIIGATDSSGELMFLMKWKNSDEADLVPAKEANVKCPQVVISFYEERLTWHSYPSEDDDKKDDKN
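Compound inhibition of the preformed complex between 50 nM HP1-beta and 50 nM biotinylated H3K9me3 peptide was read by AlphaScreen. Buffer was PBS pH 7.4 with 0.01% Tween-20. Incubations ran 30 min at room temperature, with 10 ug/mL donor/acceptor beads.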
JMJD2A Tudor: inhibitors of human JMJD2A Tudor domain; 4.4% of 390,000 active; Potency, µM (titrated, usually from 114 µM), for inactives: at the top dose activity change, negative = inhibition, usual class: inhibitors; O75164; AlphaScreen JMJD2A-Tudor / H3K4me3 peptide binding; AID 504339; also: % is scaled to controls: 0 for no effect and ±100 for the full control effect; nearly all actives have a fitted effect of over 50% in size
Starred values were filed as active, the others as inactive; ? = inconclusive; . = no result given; [ ] = dose if it differs, or a comment. Calls follow the shape of the dose curve; as a rule, active = well fitted curve in the direction sought with a large enough effect; inconclusive = small, poorly fitted or top-dose-only effect, or another doubt; inactive = no such curve, though single readings can be large; an effect the other way counts as inactive or inconclusive. Potency is read from the fitted curve at half-maximal effect.

SMILES | GLS inhibitor | BAZ2B block | G9a block | HP1b chromo inh | JMJD2A Tudor
O=C(CCSc1ccccn1)c1ccccc1 | -3% | -4% | ? | 38% | 14%
CCN(CC)S(=O)(=O)c1ccc(N/N=C/c2ccc(O)cc2O)nc1 | 2% | 25µM* | 17%[59 µM] | 37% | -28%
Cn1cc(/C=N/NC(N)=S)c2ccccc21 | 26% | -32% | -12%[59 µM] | 23% | -25%
O=C(CN1CCN(S(=O)(=O)N2CCOCC2)CC1)Nc1ccc(Cl)c(Cl)c1 | 3% | 2% | ? | 26% | -4%
C=CCOC(=O)Nc1snnc1C | 1% | -3% | 4%[59 µM] | 13% | -14%
Oc1ccc(C=NNC(=S)Nc2cccnc2)nc1 | 39% | . | . | 19% | 10µM*
Cc1nc2ncccn2c1-c1csc(Nc2ccc(O)cc2)n1 | -29% | ? | 11µM* | 20% | -25%
Oc1cc(CNC2CCCCC2)c(O)cc1CNC1CCCCC1 | ? | . | . | 14µM* | 22µM*
c1ccc(COc2ccc(-c3sc(Nc4ccccc4)n[n+]3-c3ccccc3)cc2)cc1 | . | 45µM* | 22µM* | . | .
NC(=S)N/N=C/c1ncc(C(F)(F)F)cc1Cl | 4% | 50µM* | -28% | 42% | ?
COc1ccc(S(=O)(=O)NCCSCc2ccco2)cc1 | 4% | 50µM* | -14%[12.7 µM] | 0% | -30%
Cc1cc(C(=O)NN=Cc2ccc(-c3ccc(F)cc3)o2)c(C)o1 | -2% | . | . | 23% | -14%
Cc1cc(C(=O)Nc2nnc(C(F)(F)F)s2)no1 | 3% | 2% | ? | 24% | -16%
CC1CCCCC1NC(=O)COC(=O)c1c2c(nc3ccccc13)/C(=C/c1ccco1)CC2 (stereo unspecified) | -23% | 45µM* | ? | -35% | 45µM*
Cc1ccc(C2=NC(C)(C)N=C2SCC(=O)Nc2ccc(Cl)cc2)cc1 | 1% | 11% | -4% | 15% | 12%[57.1 µM]
FC(F)(F)c1cnc(Nc2ccc(N3CCOCC3)cc2)c(Cl)c1 | -6% | 35µM* | 22µM* | ? | ?
Cc1ccc(-c2cnc(SCC(=O)N3CCCc4ccccc43)n2C)cc1 | -9% | 28µM* | 11µM* | ? | ?
CCOc1ccc(N2C(=O)CNC2=S)cc1 | ? | -10% | 8% | 3% | -9%
CCOc1ccc(CN2CCN(Cc3[nH]c4ccccc4c3C)CC2CCO)cc1 (stereo unspecified) | 16% | ? | 6%[12.7 µM] | -9% | ?
Cc1ccc(/C=N/n2c(C)nnc2C)cc1 | 9% | 0% | 7% | 2% | -8%
Cc1cc(C(=O)NNc2ccc(F)cc2)no1 | -7% | 3% | 28µM* | 37% | -3%
N#Cc1c2n(c(=O)[nH]c1=O)CCCCC2 | 8% | -3% | 13%[59 µM] | 34% | ?
CN1C[C@@H]2[C@@H]3C(=O)N(Cc4ccccc4)C(=O)[C@@H]3[C@](C)(C1=O)N2C(=O)c1ccccc1 | 1% | . | . | 31% | -13%
Cc1ccccc1NC(=O)COC(=O)c1ccccc1SCC(=O)N1CCCC1 | 2% | 0% | ? | 32% | 1%
COc1ccc(NC(=O)CCn2cccc2)c(OC)c1 | -4% | . | ? | 14% | -27%
S=c1nc[nH]c2c1ncn2-c1ccccc1 | -5% | . | . | 15%[57 µM] | 0.63µM*
CCN(CCn1cccn1)C(=O)CCc1nnc(C2(c3ccc(Cl)cc3)CCC2)o1 | 20% | -12% | 2% | -1% | -2%
O=[N+]([O-])c1ccc(S(=O)(=O)Nc2ccc3c(c2)OCCO3)cc1 | 13% | ? | 40µM* | -4% | ?
COc1ccc(-c2ncc(CN3CCN(CCC(C)C)C(CCO)C3)cn2)cc1 (stereo unspecified) | 3% | 7% | . | 18% | -25%
CN1CC[C@H](CN2c3ccccc3Sc3ccccc32)C1 | 16% | . | 16µM* | . | .
